Laboratory results as given in the supplement of paper PMC6522484.
± gives the standard deviation of the averaged measurements.

Assays:
DLD1 [1] = assay: cell viability (CellTiter-Glo) relative to plate median (fraction of plate median); higher = more viable cells; details: 5 µM; treatment time 24 h; reporter: 7TFP
Method in brief: (§1)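 Values are well luminescence normalised to the plate median, from either a firefly luciferase or a CellTiterGlo readout on parallel plates. The cells, colorectal cancer lines stably transduced with lentiviral 7TFP or TCF4/Wnt firefly luciferase reporters, were treated with library compounds at a final 5 µM for 24 h. The mean of two independent replicates is listed.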

HCT116 = assay: as above; details: 5 µM; treatment time 24 h; reporter: TCF4/Wnt
Method in brief: as §1

SW480 [2] = assay: as above; details: 5 µM; treatment time 24 h; reporter: 7TFP
Method in brief: as §1

DLD1 [3] = assay: TCF/Wnt firefly luciferase reporter signal relative to plate median (fraction of plate median); higher = higher Wnt reporter signal; details: 5 µM; treatment time 24 h; reporter: 7TFP
Method in brief: as §1

SW480 [4] = assay: as above; details: 5 µM; treatment time 24 h; reporter: 7TFP
Method in brief: as §1

Structure (SMILES) | cell viability (DLD1 [1]) | cell viability (HCT116) | cell viability (SW480 [2]) | TCF/Wnt firefly luciferase reporter signal (DLD1 [3]) | TCF/Wnt firefly luciferase reporter signal (SW480 [4])
COc1c2c(cc3c1OCO3)CC[N+](C)=C2 | 0.978 ± 0.046 | 0.945 ± 0.072 | 0.991 ± 0.07 | 1 ± 0.036 | 1.075 ± 0.0071
CC(C)(C)NCC(O)c1ccccc1Cl (stereo not given) | 1.045 ± 0.0071 | 1.04 ± 0.079 | 1.04 ± 0.028 | 0.949 ± 0.027 | 1.06 ± 0.057
CCNc1nc(Cl)nc(NC(C)C)n1 | 0.981 ± 0.017 | 1.07 ± 0.064 | 0.946 ± 0.023 | 0.965 ± 0.0071 | 0.976 ± 0.0071
CCCC(C)C1(CC)C(=O)NC(=S)NC1=O (stereo not given) | 1.005 ± 0.0071 | 1.03 ± 0.11 | 1.02 ± 0.035 | 1.16 ± 0.15 | 0.974 ± 0.065
O=C1C(Cl)=C(Cl)C(=O)C(Cl)=C1Cl | 0.967 ± 0.061 | 0.977 ± 0.033 | 0.991 ± 0.028 | 0.997 ± 0.16 | 1.02 ± 0.065
CN1[C@@H]2CC[C@H]1C[C@@H](OC(c1ccccc1)c1ccccc1N)C2 (stereo not given in full) | 0.982 ± 0.096 | 0.954 ± 0.0085 | 1.03 ± 0.028 | 0.999 ± 0.16 | 0.8705 ± 0.0035
Cc1[nH]c2ccccc2c1CN(C)C | 1.05 ± 0.014 | 1.18 ± 0.11 | 1.085 ± 0.0071 | 1.07 ± 0.11 | 1.07 ± 0.057
CCC(=O)O[C@H]1CC[C@H]2[C@@H]3CCC4=CC(=O)CC[C@]4(C)[C@H]3CC[C@]12C | 1.02 ± 0.045 | 0.894 ± 0.06 | 1 ± 0.012 | 0.994 ± 0.17 | 0.99 ± 0.013
C#C[C@]1(O)CC[C@H]2[C@@H]3CCC4=CC(=O)CC[C@]4(C)[C@H]3CC[C@@]21C | 1.02 ± 0.042 | 1.06 ± 0.021 | 0.962 ± 0.048 | 1.05 ± 0.064 | 1.05 ± 0.076
CN[C@@H]1[C@@H](O)[C@@H](O[C@@H]2[C@@H](O)[C@H](O[C@H]3O[C@H]([C@@H](C)O)[C@@H](O)[C@H](O)[C@H]3N)[C@@H](N)C[C@H]2N)OC[C@]1(C)O | 1.075 ± 0.0071 | 1.04 ± 0.035 | 1.08 ± 0.071 | 0.964 ± 0.12 | 1.08 ± 0.085
CC(C)(C#N)O[C@@H]1O[C@H](CO)[C@@H](O)[C@H](O)[C@H]1O | 0.945 ± 0.078 | 1.06 ± 0.014 | 0.992 ± 0.0014 | 0.953 ± 0.036 | 0.933 ± 0.036
O=C(O)CF | 0.951 ± 0.049 | 0.968 ± 0.059 | 1.035 ± 0.0071 | 1.05 ± 0.014 | 1.07 ± 0.042
C=C1C[C@@H]2[C@H](CC[C@]3(C)C(=O)CC[C@@H]23)[C@@]2(C)C=CC(=O)C=C12 | 1.03 ± 0.11 | 1.12 ± 0.05 | 1.02 ± 0.031 | 0.961 ± 0.17 | 1.02 ± 0.13
CN1[C@H]2C[C@H](OC(=O)[C@H](CO)c3ccccc3)C[C@@H]1[C@@H](O)C2 | 0.934 ± 0.033 | 1 ± 0.039 | 0.957 ± 0.03 | 0.924 ± 0.025 | 0.94 ± 0.073
CC[C@@]1(O)C[C@H](O)c2c(cc3c(c2O)C(=O)c2c(O)ccc(O)c2C3=O)[C@H]1C(=O)OC | 1.02 ± 0.067 | 1.05 ± 0.035 | 1.01 ± 0.03 | 1.08 ± 0.021 | 0.908 ± 0.12
NC(=O)c1cc([N+](=O)[O-])cc([N+](=O)[O-])c1 | 1.01 ± 0.015 | 1.01 ± 0.093 | 0.98 ± 0.016 | 1.06 ± 0.05 | 0.923 ± 0.14
CCC(C)C(=O)c1c(O)c(C)c2oc3c(C)c(O)c(C(=O)C(C)CC)c(O)c3c2c1O (stereo not given) | 0.997 ± 0.033 | 0.95 ± 0.11 | 0.998 ± 0.045 | 0.9565 ± 0.0035 | 0.9575 ± 0.0092
CCOP(=S)(OCC)Oc1ccc2c(C)c(Cl)c(=O)oc2c1 | 0.989 ± 0.044 | 0.983 ± 0.14 | 0.9335 ± 0.005 | 0.928 ± 0.04 | 0.89 ± 0.012
C1CCc2nnnn2CC1 | 0.931 ± 0.05 | 1.05 ± 0.035 | 0.925 ± 0.052 | 0.963 ± 0.017 | 1.11 ± 0.042
C=CCSSCC=C | 1.055 ± 0.0071 | 1.045 ± 0.0071 | 1.05 ± 0.078 | 1.1 ± 0.085 | 0.95 ± 0.13
CC1(C)C2C[C@@H](O)[C@]3(C)C(CC[C@@]4(C)[C@H](c5ccoc5)OC(=O)[C@H]5O[C@]543)[C@@]2(C)[C@@H](O)C[C@H]1O (stereo not given in full) | 1.02 ± 0.071 | 0.963 ± 0.081 | 0.989 ± 0.0057 | 1.07 ± 0.18 | 0.936 ± 0.055
CNC(C)C(O)c1ccccc1 (stereo not given) | 1.08 ± 0.021 | 1.09 ± 0.014 | 1.07 ± 0.042 | 1.1 ± 0.078 | 0.905 ± 0.071

Structure (SMILES) | cell viability (DLD1 [1]) | cell viability (HCT116) | cell viability (SW480 [2]) | TCF/Wnt firefly luciferase reporter signal (DLD1 [3]) | TCF/Wnt firefly luciferase reporter signal (SW480 [4])
CCC1(C2=NCCN2)Cc2ccccc2O1 (stereo not given) | 0.9965 ± 0.005 | 1.04 ± 0.021 | 1.02 ± 0.09 | 1.015 ± 0.0071 | 1.04 ± 0.035
CC1C[C@H]2CC(=O)[C@H]3CCCN4CCC[C@H]2[C@]34C1.[O-][Cl+3]([O-])([O-])O (stereo not given in full) | 0.97 ± 0.011 | 1.01 ± 0.031 | 0.933 ± 0.0042 | 1.1 ± 0.099 | 1.1 ± 0.16
CCC[C@H]1CCCCN1 | 1.01 ± 0.021 | 0.936 ± 0.046 | 0.983 ± 0.039 | 1.04 | 1.05 ± 0.087
COC1CC(OC2CCC3(C)C(CCC4C3CCC3(C)C(C5=CC(=O)OC5)CCC43O)C2)OC(C)C1OC1OC(COC2OC(CO)C(O)C(O)C2O)C(O)C(O)C1O (stereo not given) | 0.873 ± 0.11 | 0.969 ± 0.0099 | 0.964 ± 0.044 | 1.14 ± 0.042 | 1.03 ± 0.098
CC1=CC(=O)c2c(O)cccc2C1=O | 0.0607 ± 0.019 | 0.229 ± 0.24 | 0.404 ± 0.51 | 0.0412 ± 0.032 | 0.157 ± 0.19
CC(C)c1ccc2c(c1O)CC[C@H]1C3=C(CC[C@]21C)C(=O)OC3 | 1.1 ± 0.042 | 1.1 ± 0.099 | 1.09 | 1.04 ± 0.19 | 1.06
COC(=O)[C@H]1O[C@@H]2C[C@H]3O[C@@H](n4cnc5c(N)ncnc54)[C@H](OC)[C@H]3O[C@@]2(O)[C@@H](O)[C@@H]1O [Herbicidin B] | 0.988 ± 0.032 | 1.04 ± 0.081 | 1.05 ± 0.021 | 0.857 ± 0.061 | 0.945 ± 0.051
Oc1ccc2c3c1O[C@H]1[C@@H](O)CC[C@@]4(O)[C@@H](C2)N(CC2CCC2)CC[C@]314 | 1 ± 0.067 | 1 ± 0.014 | 0.942 ± 0.082 | 0.979 ± 0.03 | 1.06 ± 0.064
N#C/C(=C\c1cccc(O)c1)C(=O)O [alpha-CYANO-3-HYDROXYCINNAMIC ACID] | 1.05 ± 0.028 | 1.01 ± 0.033 | 1.04 ± 0.028 | 1.15 ± 0.18 | 1.02 ± 0.014
CC(=O)O[C@@H]1CC2C(C)(C)[C@H](O)C=C[C@]2(C)C2CC[C@]3(C)C(=CC(=O)O[C@H]3c3ccoc3)[C@@]21C (stereo partly drawn) [3-alpha-HYDROXYDEOXYGEDININ] | 1.08 ± 0.092 | 1.11 ± 0.014 | 1.08 ± 0.11 | 1.04 ± 0.097 | 0.943 ± 0.076
NCC(O)c1ccc(O)cc1 (stereo not given) | 0.972 ± 0.097 | 0.923 ± 0.015 | 0.972 ± 0.011 | 0.954 ± 0.21 | 0.943 ± 0.043
COc1ccc(CCN2CCC(Nc3nc4ccccc4n3Cc3ccc(F)cc3)CC2)cc1 | 0.977 ± 0.089 | 0.982 ± 0.069 | 1.06 ± 0.021 | 1.01 ± 0.017 | 1.035 ± 0.0071
COC(=O)C1=CO[C@@H](C)[C@@H]2CN3CC[C@@]4(C(=O)Nc5ccccc54)[C@H]3C[C@H]12 | 1.1 ± 0.085 | 1.07 ± 0.014 | 1.08 ± 0.035 | 1.02 ± 0.12 | 0.96 ± 0.028
C=C1C2CC[C@@]3(C)[C@H](c4ccoc4)OC(=O)C[C@]13O[C@H]1CC(=O)C(C)(C)[C@H](C(OC(C)=O)C(=O)OC)[C@@]21C (stereo not given in full) | 1.025 ± 0.0071 | 1.13 ± 0.057 | 1 ± 0.014 | 1.16 ± 0.057 | 0.826 ± 0.048
C=C[C@H]1CN2CC[C@H]1C[C@H]2[C@H](OC(=O)OCC)c1ccnc2ccc(OC)cc12 | 1.01 ± 0.06 | 0.911 ± 0.063 | 0.995 ± 0.035 | 0.956 ± 0.013 | 0.98 ± 0.1
CO[C@H]1C[C@H](O[C@H]2CC[C@@]3(C)[C@H](CC[C@@H]4[C@@H]3CC[C@]3(C)[C@@H](C5=CC(=O)OC5)[C@@H](OC(C)=O)C[C@]43O)C2)O[C@@H](C)[C@@H]1O | 1.26 ± 0.028 | 0.486 ± 0.31 | 1.31 ± 0.13 | 0.123 ± 0.13 | 0.171 ± 0.12
C[CH2][Hg][S]c1ccccc1C(=O)[O-].[Na+] | 0.303 ± 0.39 | 0.378 ± 0.36 | 0.0225 ± 0.0017 | 0.274 ± 0.37 | 0.0216 ± 0.0027
CC(C)N(CCC(C(N)=O)(c1ccccc1)c1ccccn1)C(C)C (stereo not given) | 0.914 ± 0.077 | 0.964 ± 0.029 | 0.981 ± 0.011 | 1.16 ± 0.071 | 1.13 ± 0.014
NC(N)=NOCC[C@H](N)C(=O)O | 1.08 ± 0.092 | 1.03 ± 0.035 | 1.03 ± 0.035 | 1.05 ± 0.042 | 0.991 ± 0.013
CC(C)=CCC[C@@H](C(=O)O)[C@H]1CC[C@@]2(C)C3=C(CC[C@]12C)[C@@]1(C)CC[C@H](O)C(C)(C)[C@@H]1CC3 [Trametenolic acid] | 0.995 ± 0.022 | 1.07 ± 0.071 | 1.02 ± 0.028 | 1.08 ± 0.085 | 1.12 ± 0.13
CC[C@H]1[C@@H]2C[C@H]3[C@@H]4N(C)c5ccccc5[C@]45C[C@@H]([C@@H]2[C@H]5O)N3[C@@H]1O | 0.898 ± 0.03 | 0.899 ± 0.1 | 0.95 ± 0.023 | 0.942 ± 0.0085 | 1.05 ± 0.05
